Compounds without any hit were thinned out: in the full panel of roughly 83,000, 20% have a hit.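 Method: cells in 96-well plates; compound added at one concentration; 48 h incubation; percent growth measured; values under 10 scored active.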 A number with no mark means an inactive call. Activity calls are given as the source filed them.

Among the test systems are NCI-H23 lung; NCI-H226 lung; NCI-H322M lung; HOP-62 NSCLC; NCI-H460 lung; HOP-92 NSCLC; NCI-H522 lung; A549/ATCC NSCLC; 786-0 renal; COLO 205 colon; DU-145 prostate; K-562 leukemia; MALME-3M melanoma; MDA-MB-231 breast; RXF 393 renal; SF-268 CNS; SF-295 CNS; SF-539 CNS; UACC-257 melanoma; M14 melanoma.
What all share (test): NCI-60 one-dose screen, 48 h (100 = growth as untreated, 0 = no growth, -100 = all killed)
Common to all, as to conditions: 10 µM unless noted

On to `Brc1ccc2c(c1)c(-c1nc(-c3c[nH]c4ncccc34)cs1)cn2CCCN1CCCCC1`, for which the growth with NCI-H23 lung was 22.4%; with NCI-H226 lung it was 71.2%; with NCI-H322M lung it was 39.1%; in the assay on HOP-62 NSCLC, -66.7% (active); in the assay on NCI-H460 lung, -67.7% (active); in the assay on HOP-92 NSCLC, 31.7%. Further, the growth is -3.42% (active) with NCI-H522 lung; -69.6% (active) in the assay with A549/ATCC NSCLC; -74.8% (active) in the assay with 786-0 renal; -77.4% (active) in the assay with COLO 205 colon; -44.4% (active) in the assay on DU-145 prostate; -64.4% (active) in the assay on K-562 leukemia. In addition, the growth is -45.9% (active) with MALME-3M melanoma; -43.3% (active) in the assay with MDA-MB-231 breast; 23.6% with RXF 393 renal; 7.71% (active) in the assay on SF-268 CNS; 27.3% in the assay with SF-295 CNS; -77.6% (active) in the assay with SF-539 CNS. The growth in the assay with UACC-257 melanoma was 66.1%; with M14 melanoma, -81.4% (active).

Take `COC(=O)[C@]12CC[C@@H](C)[C@H](C)[C@@H]1C1=CC[C@@H]3[C@@]4(C)CC(=O)[C@H](OC(=O)c5ccco5)[C@@]5(C)COC(=C45)C[C@@]3(C)[C@]1(C)CC2`: the growth with NCI-H23 lung is 33.5%; in the assay on NCI-H226 lung, 23.6%; in the assay with NCI-H322M lung, 53.7%; with HOP-62 NSCLC, 34.4%; in the assay on NCI-H460 lung, 9.59% (active); with HOP-92 NSCLC it was 60.6%. Further, the growth in the assay with NCI-H522 lung was 26.9%; in the assay with A549/ATCC NSCLC, 25%; with 786-0 renal, 6.39% (active); in the assay on COLO 205 colon, -40.6% (active); in the assay on DU-145 prostate, 37.9%; in the assay on K-562 leukemia, 23.7%. The growth is 21.9% in the assay with MALME-3M melanoma; 40.4% in the assay with MDA-MB-231 breast; 44.5% in the assay on RXF 393 renal; 40.7% with SF-268 CNS; 35.6% in the assay with SF-295 CNS; 39% in the assay on SF-539 CNS. Further, in the assay on M14 melanoma, the growth was 22.2%.

Consider `C[C@H]1[C@@H]2[C@H]3CC[C@@H]4[C@@]5(C)Cc6c([nH]c7ccccc67)C(C)(C)[C@@H]5CC[C@@]4(C)[C@]3(C)CC[C@]23CO[C@]1(C)[C@@H](C(=O)/C=C/c1ccccn1)C3`, for which the growth in the assay with NCI-H23 lung was 91.7%; with NCI-H226 lung, 101%; in the assay on NCI-H322M lung it was 112%; in the assay with HOP-62 NSCLC, 109%; with NCI-H460 lung, 98.3%; in the assay on HOP-92 NSCLC it was 67.2%. Further, the growth in the assay on NCI-H522 lung was 92.1%; in the assay on A549/ATCC NSCLC, 89.4%; with 786-0 renal it was 106%; in the assay with COLO 205 colon, 102%; in the assay on DU-145 prostate, 102%; in the assay on K-562 leukemia, 72.5%. The growth with MALME-3M melanoma is 106%; with MDA-MB-231 breast, 85%; with RXF 393 renal, 89.3%; in the assay on SF-268 CNS, 88.8%; in the assay with SF-295 CNS it was 99.4%; in the assay on SF-539 CNS, 84.9%. The growth in the assay on UACC-257 melanoma is 103%; in the assay on M14 melanoma, 93.6%.

Consider `C[C@]12CC[C@@H]3c4ccc(O)cc4CC[C@H]3[C@@H]1C[C@H](O)[C@@H]2O`, for which the growth was 91.2% in the assay on NCI-H23 lung; 85% with NCI-H226 lung; 88.7% with NCI-H322M lung; 94.2% with HOP-62 NSCLC; 95.2% in the assay on NCI-H460 lung; 99.2% in the assay on HOP-92 NSCLC. Moreover, the growth in the assay on NCI-H522 lung was 98.3%; in the assay with A549/ATCC NSCLC, 97.9%; in the assay on 786-0 renal, 106%; with COLO 205 colon it was 102%; with DU-145 prostate, 94.9%; with K-562 leukemia it was 118%. Besides, the growth was 95.8% in the assay with MALME-3M melanoma; 94.4% in the assay with MDA-MB-231 breast; 86.9% in the assay on RXF 393 renal; 89.8% in the assay with SF-268 CNS; 92.5% in the assay with SF-295 CNS; 92.1% in the assay on SF-539 CNS. Besides, the growth with M14 melanoma is 90.9%.

Take `Cc1cc(N(CCCNc2ccnc3cc(Cl)ccc23)Cc2ccco2)nc(Cl)n1`: the growth in the assay with NCI-H23 lung is 31.5%; in the assay on NCI-H226 lung, 68.1%; in the assay on NCI-H322M lung it was 76.6%; in the assay with HOP-62 NSCLC, 41.6%; in the assay with NCI-H460 lung, 57.1%; with HOP-92 NSCLC it was 27.1%. For the same compound, the growth was 59.9% in the assay on NCI-H522 lung; 67% in the assay on A549/ATCC NSCLC; 55.6% with 786-0 renal; 24.5% in the assay on COLO 205 colon; 71.6% in the assay with DU-145 prostate; 9.75% (active) in the assay with K-562 leukemia. The growth in the assay with MALME-3M melanoma is 74%; with MDA-MB-231 breast, 61.7%; in the assay with RXF 393 renal it was 71.1%; in the assay with SF-268 CNS, 72.7%; in the assay with SF-295 CNS, 42.3%; in the assay on SF-539 CNS it was 54.3%. Also, the growth in the assay on UACC-257 melanoma was 59.9%; in the assay with M14 melanoma, 46.4%.

Turning to `CC(C)(C)c1[nH]nc2c1C(c1cc3ccccc3[nH]c1=O)Nc1cc(C(=O)OCc3ccccc3)ccc1N2` (stereo not drawn), the growth is 69% in the assay with NCI-H23 lung; 74.8% in the assay on NCI-H226 lung; 63% in the assay on NCI-H322M lung; 65.1% in the assay with HOP-62 NSCLC; 19.4% in the assay on NCI-H460 lung; 87.7% with HOP-92 NSCLC. Also, the growth with NCI-H522 lung is 74.6%; in the assay on A549/ATCC NSCLC, 41.6%; in the assay with 786-0 renal it was 49.4%; with COLO 205 colon, 84.3%; in the assay on DU-145 prostate, 65%; with K-562 leukemia it was 17.1%. The growth is 58.7% in the assay with MALME-3M melanoma; 63.3% in the assay with MDA-MB-231 breast; 59.7% in the assay on RXF 393 renal; 58.9% in the assay with SF-268 CNS; 30.3% in the assay with SF-295 CNS; 66.1% in the assay on SF-539 CNS. Besides, the growth in the assay on UACC-257 melanoma is 69.7%; in the assay on M14 melanoma it was 55.6%.

On to `Cc1cc(C)n(Cc2cc(C(C)(C)C)cc(C(C)(C)C)c2)c(=O)c1C#N`, for which the growth in the assay on NCI-H23 lung is 101%; in the assay with NCI-H226 lung, 93.3%; with NCI-H322M lung it was 92.5%; with HOP-62 NSCLC, 96.3%; with NCI-H460 lung, 93.9%; in the assay with HOP-92 NSCLC it was 86%. In addition, the growth in the assay with NCI-H522 lung is 83.9%; in the assay with A549/ATCC NSCLC, 98%; with 786-0 renal, 93.5%; in the assay with COLO 205 colon it was 110%; in the assay with DU-145 prostate, 103%; in the assay on K-562 leukemia it was 88.1%. In addition, the growth in the assay on MALME-3M melanoma was 82.4%; with MDA-MB-231 breast it was 82.5%; in the assay on RXF 393 renal, 101%; in the assay with SF-268 CNS, 94.8%; with SF-295 CNS, 85.9%; with SF-539 CNS it was 90.8%. The growth in the assay on UACC-257 melanoma is 102%; in the assay with M14 melanoma it was 89.8%.

Consider `CCN1CCN(C(=O)[C@]23CCC(C)(C)C[C@H]2C2=CC[C@@H]4[C@@]5(C)CC/C(=N/O)C(C)(C)[C@@H]5CC[C@@]4(C)[C@]2(C)CC3)CC1`, for which the growth was 69.7% with NCI-H23 lung; 66.5% in the assay on NCI-H226 lung; 86.1% in the assay on NCI-H322M lung; 76.9% with HOP-62 NSCLC; 72% in the assay with NCI-H460 lung; 52.7% with HOP-92 NSCLC. Besides, the growth in the assay with NCI-H522 lung is 45.2%; in the assay on A549/ATCC NSCLC, 74%; in the assay on 786-0 renal it was 57.5%; in the assay with COLO 205 colon it was 87.9%; in the assay with DU-145 prostate, 86.4%; with K-562 leukemia, 58.8%. In addition, the growth in the assay with MALME-3M melanoma was 62.9%; in the assay on MDA-MB-231 breast it was 9.19% (active); with RXF 393 renal, 81.2%; with SF-268 CNS, 67.2%; in the assay on SF-295 CNS, 65.7%; with SF-539 CNS, 80.4%. The values for the growth in the assay with UACC-257 melanoma and in the assay on M14 melanoma were 80.4% and 65.6%, respectively.

The record behind these values is PubChem BioAssay (NCI).
